Results published in PubChem BioAssay AID1856 (The Scripps Research Institute Molecular Screening Center, 2009).
Hit rate of the full screen: of about 1,300 compounds, fewer than 10 were called active. The rule behind the calls is not given here. A selection follows.

Tested on: metallo-beta-lactamase IMP-1 (Pseudomonas aeruginosa)
Assay: IMP-1 enzyme inhibition by VIM-2 hits – biochemical, epi-absorbance readout, triplicate, selectivity assay for selective VIM-2 inhibitor project, confirmation (AID 1856);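 note: 0% = enzyme with vehicle and 100% = vehicle without enzyme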
Conditions: purified IMP-1, nitrocefin hydrolysis, epi-absorbance fluorescence; at 5.6 µM; stronger effect = higher value

inhibition, inactive:
CN1CCN(c2ccc(NC(=O)c3ccc4c(c3)[nH]c(=O)n4Cc3ccc(F)cc3)cc2)CC1 -2.45%
Nc1cccc2c1C(=O)N(Cc1nnc(-c3ccccc3Br)o1)C2=O -1.84%
O=C(NC(=S)Nc1ccccc1C(=O)O)c1ccc(-c2ccc(Br)cc2)o1 -2.92%
Cn1c2ccccc2c(=O)c2c(O)cccc21 1.94%
O=c1[nH]c(-c2ccccc2)c(-c2ccccc2)[nH]1 -1.69%
COc1ccc(/C=N/N(C)C2=NS(=O)(=O)c3ccccc32)cc1OC -2.33%
CCOc1cc(/C=C2\SC(N3CCCCC3)=NC2=O)ccc1O -4.28%
CCN1CCN(C(=O)Cn2nc(C)n3c(cc4c(OC)cccc43)c2=O)CC1 -3.39%
Clc1cc(-c2ccc(/C=N/n3cnnc3)o2)ccc1Br -2.66%
Nc1nnc2c(C(F)(F)F)nc3ccccc3n12 -2.31%
Cc1ccc(Cl)cc1-c1ccc(/C=N/n2cnnc2)o1 -3.92%
COc1ccc(CCn2c(=N)c(C(=O)NCC3CCCO3)cc3c(=O)n4cccc(C)c4nc32)cc1OC (configuration not stated) -3.13%
COC(=O)c1ccc(-c2noc(CN(Cc3ccccn3)CC3CCCO3)n2)cc1 (configuration not stated) -4.37%
CCOCCCNc1c(CC)c(C)c(C#N)c2nc3ccccc3n12 -2.98%
O=C1Nc2cc(C(=O)N3CCC(N4CCCCC4)CC3)ccc2S/C1=C\c1ccccc1 -4.01%
CCC1CCCCN1CCCNC(=O)c1cc2c(Cl)nc3ccccc3c2s1 (configuration not stated) -2%
Cc1ccc2nc(C)c3c(c2c1)N(c1ccccc1)CC3 -3.39%
Fc1ccc(-c2ccc(CNCc3ccccn3)o2)cc1Cl -3.51%
CC(NS(=O)(=O)c1ccccc1)c1n[nH]c(=S)n1-c1ccccc1 (configuration not stated) -3.01%
Cn1c(=O)c2c(nc(N3CCOCC3)n2CCNC2=NCCC2)n(C)c1=O -2.77%
CCN(CC)CCOc1ccc2c(c1)C(=NNC(=O)c1ccccn1)c1cc(OCCN(CC)CC)ccc1-2 -6.88%
CC(=O)c1ccc(-c2ccc(Cn3c(C)nc4cc(N)c(C)nc43)cc2)cc1 -2.57%
CCCc1ccc(OCCNC(=O)c2ccco2)cc1 -3.83%
CN(C)CCNc1ccc(-c2n[nH]c(=O)c3ccccc23)cc1[N+](=O)[O-] -3.19%
COc1ccc(Cc2nnc(NS(=O)(=O)Cc3ccccc3)s2)cc1 -2.35%
CC(C)(C)CC(=O)Nc1nnc(SCC(=O)NCc2cccs2)s1 -4.47%
CC1CCCC(C)N1CCCNC(=O)c1cc2c(=O)n(C)c3ccccc3c2n1C (configuration not stated) -3.58%
